# Source: article PMC5540273 (PLoS ONE, 2017)
# Read-outs that look alike come from different tables or passages of the source.
# What was measured:
# [1] = system: AAK1; settings: concentration: 1 μM, replicates: in singlicate; n = 1
# [2] = system: ABL1-nonphosphorylated; settings: concentration: 1 μM, replicates: in singlicate; n = 1
# [3] = system: ABL1-phosphorylated; settings: concentration: 1 μM, replicates: in singlicate; n = 1
# [4] = system: ABL2; settings: concentration: 1 μM, replicates: in singlicate; n = 1
# [5] = system: ACVR1B; settings: concentration: 1 μM, replicates: in singlicate; n = 1
# [6] = system: ACVR1; settings: concentration: 1 μM, replicates: in singlicate; n = 1
# [7] = system: ACVR2A; settings: concentration: 1 μM, replicates: in singlicate; n = 1
# [8] = system: ACVR2B; settings: concentration: 1 μM, replicates: in singlicate; n = 1
# [9] = system: ACVRL1; settings: concentration: 1 μM, replicates: in singlicate; n = 1
# [10] = system: T1, ADCK3; settings: concentration: 1 μM, replicates: in singlicate; n = 1
# T1 construct: gene CABC1
# [11] = system: ADCK4; settings: concentration: 1 μM, replicates: in singlicate; n = 1
# [12] = system: AKT1; settings: concentration: 1 μM, replicates: in singlicate; n = 1
# [13] = system: AKT2; settings: n = 1
# [14] = system: AKT3; settings: concentration: 1 μM, replicates: in singlicate; n = 1
# [15] = system: ALK; settings: concentration: 1 μM, replicates: in singlicate; n = 1
# [16] = system: T2, AMPK-alpha1; settings: concentration: 1 μM, replicates: in singlicate; n = 1
# T2 construct: gene PRKAA1
# [17] = system: T3, AMPK-alpha2; settings: concentration: 1 μM, replicates: in singlicate; n = 1
# T3 construct: gene PRKAA2
# [18] = system: ANKK1; settings: concentration: 1 μM, replicates: in singlicate; n = 1
# [19] = system: T4, ARK5; settings: concentration: 1 μM, replicates: in singlicate; n = 1
# T4 construct: gene NUAK1
# [20] = system: T5, ASK1; settings: concentration: 1 μM, replicates: in singlicate; n = 1
# T5 construct: gene MAP3K5
# [21] = concentration: 1 μM, replicates: in singlicate
# 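Note: KINOMEscan kinase panel screen.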
structure (smiles),measurement,setting,value
O=C(Nc1cccc(-c2nn3ccccc3c2-c2ccnc(Nc3cccc(C(F)(F)F)c3)n2)c1)c1c(F)cccc1F [GSK292658],%Inh,[1],0%
same,%Inh,[2],11%
same,%Inh,[3],0%
same,%Inh,[4],21%
same,%Inh,[5],0%
same,%Inh,[6],0%
same,%Inh,[7],0%
same,%Inh,[8],0%
same,%Inh,[9],0%
same,%Inh,[10],0%
same,%Inh,[11],0%
same,%Inh,[12],0%
same,%Inh,[13]; [21],8%
same,%Inh,[14],2%
same,%Inh,[15],0%
same,%Inh,[16],0%
same,%Inh,[17],13%
same,%Inh,[18],13%
same,%Inh,[19],12%
same,%Inh,[20],2%
CC(=O)N1CCN(c2ccc(Nc3nccc(-c4sc(C(C)C)nc4-c4cccc(NS(=O)(=O)c5cccc(Cl)c5)c4)n3)cn2)CC1 [GSK1660437],%Inh,[1],0%
same,%Inh,[2],95.8%
same,%Inh,[3],35%
same,%Inh,[4],83%
same,%Inh,[5],70%
same,%Inh,[6],61%
same,%Inh,[7],29%
same,%Inh,[8],72%
same,%Inh,[9],44%
same,%Inh,[10],73%
same,%Inh,[11],72%
same,%Inh,[12],0%
same,%Inh,[13]; [21],5%
same,%Inh,[14],0%
same,%Inh,[15],7%
same,%Inh,[16],48%
same,%Inh,[17],75%
same,%Inh,[18],7%
same,%Inh,[19],0%
same,%Inh,[20],0%
CC(C)(C)c1ccc2nccc(Nc3cccc(O)c3)c2c1 [GW856795],%Inh,[1],0%
same,%Inh,[2],86%
same,%Inh,[3],85%
same,%Inh,[4],33%
same,%Inh,[5],0%
same,%Inh,[6],8%
same,%Inh,[7],26%
same,%Inh,[8],63%
same,%Inh,[9],0%
same,%Inh,[10],0%
same,%Inh,[11],41%
same,%Inh,[12],0%
same,%Inh,[13]; [21],0%
same,%Inh,[14],0%
same,%Inh,[15],39%
same,%Inh,[16],0%
same,%Inh,[17],0%
same,%Inh,[18],0%
same,%Inh,[19],0%
same,%Inh,[20],0%
CCn1c(-c2nonc2N)nc2c(C#CC(C)(C)O)ncc(OCCCCN)c21.O=C(O)C(F)(F)F.O=C(O)C(F)(F)F [GSK507274],%Inh,[1],41%
same,%Inh,[2],0%
same,%Inh,[3],4%
same,%Inh,[4],11%
same,%Inh,[5],0%
same,%Inh,[6],3%
same,%Inh,[7],7%
same,%Inh,[8],0%
same,%Inh,[9],0%
same,%Inh,[10],26%
same,%Inh,[11],13%
same,%Inh,[12],93.5%
same,%Inh,[13]; 1 µM,99.1%
same,%Inh,[14],72%
same,%Inh,[15],28%
same,%Inh,[16],1%
same,%Inh,[17],0%
same,%Inh,[18],0%
same,%Inh,[19],50%
same,%Inh,[20],0%
CC(C)c1nc(-c2cccc(NS(=O)(=O)c3c(F)cccc3F)c2F)c(-c2ccnc(Nc3ccc(N4CCOCC4)nc3)n2)s1 [GSK2008607],%Inh,[1],0%
same,%Inh,[2],99.8%
same,%Inh,[3],99.3%
same,%Inh,[4],99.4%
same,%Inh,[5],90.5%
same,%Inh,[6],43%
same,%Inh,[7],0%
same,%Inh,[8],86%
same,%Inh,[9],11%
same,%Inh,[10],100%
same,%Inh,[11],100%
same,%Inh,[12],0%
same,%Inh,[13]; [21],0%
same,%Inh,[14],0%
same,%Inh,[15],28%
same,%Inh,[16],97%
same,%Inh,[17],98.8%
same,%Inh,[18],29%
same,%Inh,[19],0%
same,%Inh,[20],0%
COc1ccc(Nc2nccc(NCCNC(=O)c3cc4ccccc4s3)n2)cc1 [GSK1379896],%Inh,[1],7%
same,%Inh,[2],0%
same,%Inh,[3],0%
same,%Inh,[4],9%
same,%Inh,[5],0%
same,%Inh,[6],0%
same,%Inh,[7],0%
same,%Inh,[8],0%
same,%Inh,[9],0%
same,%Inh,[10],10%
same,%Inh,[11],29%
same,%Inh,[12],0%
same,%Inh,[13]; [21],0%
same,%Inh,[14],0%
same,%Inh,[15],6%
same,%Inh,[16],0%
same,%Inh,[17],0%
same,%Inh,[18],6%
same,%Inh,[19],3%
same,%Inh,[20],0%
C[C@@H]1CC[C@@H](C(=O)Nc2ccccc2)CN1c1cc(-c2ccc3c(N)n[nH]c3c2)nc(N)n1 [GSK2286062],%Inh,[1],18%
same,%Inh,[2],0%
same,%Inh,[3],0%
same,%Inh,[4],2%
same,%Inh,[5],0%
same,%Inh,[6],0%
same,%Inh,[7],0%
same,%Inh,[8],0%
same,%Inh,[9],0%
same,%Inh,[10],29%
same,%Inh,[11],14%
same,%Inh,[12],0%
same,%Inh,[13]; [21],7%
same,%Inh,[14],0%
same,%Inh,[15],0%
same,%Inh,[16],13%
same,%Inh,[17],0%
same,%Inh,[18],3%
same,%Inh,[19],19%
same,%Inh,[20],0%
C[C@@H](Oc1cc(-n2cnc3cc(-c4ccnc(NCCS(C)(=O)=O)c4)ccc32)sc1C(N)=O)c1ccccc1Cl [GSK907232],%Inh,[1],73%
same,%Inh,[2],0%
same,%Inh,[3],0%
same,%Inh,[4],30%
same,%Inh,[5],0%
same,%Inh,[6],10%
same,%Inh,[7],0%
same,%Inh,[8],3%
same,%Inh,[9],0%
same,%Inh,[10],25%
same,%Inh,[11],10%
same,%Inh,[12],0%
same,%Inh,[13]; [21],16%
same,%Inh,[14],0%
same,%Inh,[15],18%
same,%Inh,[16],0%
same,%Inh,[17],0%
same,%Inh,[18],0%
same,%Inh,[19],84%
same,%Inh,[20],0%
CSc1cccc2c(-c3ccncn3)c(-c3ccc(F)cc3)nn12 [GW514786],%Inh,[1],0%
same,%Inh,[2],0%
same,%Inh,[3],0%
same,%Inh,[4],12%
same,%Inh,[5],43%
same,%Inh,[6],0%
same,%Inh,[7],0%
same,%Inh,[8],7%
same,%Inh,[9],0%
same,%Inh,[10],68%
same,%Inh,[11],35%
same,%Inh,[12],0%
same,%Inh,[13]; [21],0%
same,%Inh,[14],4%
same,%Inh,[15],29%
same,%Inh,[16],32%
same,%Inh,[17],0%
same,%Inh,[18],0%
same,%Inh,[19],12%
same,%Inh,[20],0%
CN(C)Cc1ccc(-c2ccc3c(Nc4ccc(Oc5ccccn5)cc4)ccnc3c2)o1 [GW567148],%Inh,[1],0%
same,%Inh,[2],89%
same,%Inh,[3],32%
same,%Inh,[4],18%
same,%Inh,[5],0%
same,%Inh,[6],0%
same,%Inh,[7],0%
same,%Inh,[8],38%
same,%Inh,[9],0%
same,%Inh,[10],0%
same,%Inh,[11],0%
same,%Inh,[12],0%
same,%Inh,[13]; [21],0%
same,%Inh,[14],0%
same,%Inh,[15],22%
same,%Inh,[16],8%
same,%Inh,[17],0%
same,%Inh,[18],0%
same,%Inh,[19],18%
same,%Inh,[20],0%
